VP16 counter: Gal4-VP16 reporter inhibition counter-screen | Potency, µM (top dose mostly 53.6 µM), inactives show top-dose activity, negative = inhibition, most hits filed as inhibitors | actives 3.5% (n = 310,000) | AID 2546 | Drosophila S2 Gal4-VP16 UAS-luciferase, luminescence, 20 h;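 note: Gal4-VP16 expression switched on by copper sulfate through the metallothionein promoter; potency is the fitted concentration of half-maximal effect; nearly all actives have a fitted effect of over 50% in size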
ELG1 DNA repair: inhibitors of ELG1-dependent DNA repair in HEK293T cells; actives 2.3% (n = 330,000); HEK293T ELG1-luciferase reporter, luminescence, 16 h; DNA damage induced by 5-fluorouridine; Potency, µM (series often up to 46.1 µM), for inactives: at the top dose activity change, negative = inhibition, hits mostly inhibitors; note: potency is the fitted concentration of half-maximal effect; nearly all actives have a fitted effect of over 55% in size
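In this reporter screen, reduction of luminescence relative to DMSO vehicle indicated activity. Compounds and 5-fluorouridine were added together to 2,000 cells per well, incubated for 16 hr at 37 °C, then developed with ONE-Glo.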
RORg inh: ROR gamma (mouse) transcription inhibition | actives 5.4% (n = 310,000) | Drosophila S2 Gal4-RORgamma UAS-luciferase reporter, 20 h | P51450 | AID 2551 | Potency, µM (top dose mostly 53.6 µM), inactives show at the highest dose activity change, negative = inhibition, most hits filed as inhibitors; note: potency is the fitted concentration of half-maximal effect; nearly all actives have a fitted effect of over 60% in size
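Drosophila Schneider cells stably carrying a metallothionein-driven Gal4 DBD–ROR gamma fusion and a UAS-Photinus luciferase reporter were exposed to compound for 1 hr, then induced with copper sulfate (700 uM final) for 20 hr at ambient temperature before luminescence reading.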
TSHR antagonist: blocks TSH signaling through the human TSH receptor | activity change, negative = inhibition, % at 11.5 µM | actives 0.2% (n = 330,000) | P16473 | TSHR-expressing cells, TSH-stimulated cAMP HTRF, 2 h; hits give low values;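 active = activity change below a set negative limit, meaning inhibition stronger than a set level, cut at about -70% in these data; inconclusive = activity change between two set negative limits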
Target sequence (P16473 whole entry, looked up): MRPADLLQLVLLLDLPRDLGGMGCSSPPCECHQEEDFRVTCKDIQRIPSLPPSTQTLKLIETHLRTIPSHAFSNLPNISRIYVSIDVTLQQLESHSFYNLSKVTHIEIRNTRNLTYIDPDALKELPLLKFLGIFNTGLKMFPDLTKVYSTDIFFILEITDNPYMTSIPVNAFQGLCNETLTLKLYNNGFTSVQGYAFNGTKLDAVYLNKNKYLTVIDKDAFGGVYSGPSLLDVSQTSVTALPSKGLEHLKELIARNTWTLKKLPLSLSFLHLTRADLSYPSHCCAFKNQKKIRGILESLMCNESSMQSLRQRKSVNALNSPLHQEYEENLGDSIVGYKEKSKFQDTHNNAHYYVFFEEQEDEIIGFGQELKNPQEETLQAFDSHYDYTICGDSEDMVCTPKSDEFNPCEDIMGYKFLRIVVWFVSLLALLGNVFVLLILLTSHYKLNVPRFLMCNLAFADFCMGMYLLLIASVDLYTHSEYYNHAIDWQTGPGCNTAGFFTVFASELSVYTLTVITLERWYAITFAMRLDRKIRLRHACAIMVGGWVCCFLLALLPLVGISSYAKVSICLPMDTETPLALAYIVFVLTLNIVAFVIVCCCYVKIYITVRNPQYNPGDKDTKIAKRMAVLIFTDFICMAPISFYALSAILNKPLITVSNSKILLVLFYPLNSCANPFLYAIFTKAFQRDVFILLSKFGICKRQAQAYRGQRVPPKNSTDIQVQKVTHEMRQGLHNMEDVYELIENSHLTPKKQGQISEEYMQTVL
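Antagonism was scored as loss of TSH-driven cAMP in TSHR cells, stimulated with 4nM TSH (EC80) for 2 hours at 37 deg C and detected by homogeneous HTRF competition immunoassay.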
Coupling enz: counter-screen for Giardia aldolase inhibitors: coupling enzyme system | actives 0.67% (n = 290,000) | activity change, negative = inhibition, % at 58.2 µM, hits read low | coupling enzyme system counterscreen, AmpLite Red fluorescence | AID 2472; in the data active = activity change below about -30%
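Counterscreen lacking aldolase: glyceraldehyde-3-phosphate coupling-enzyme reagent preincubated 10 min at RT with compound (at 57.5 uM final), then substrate/coupling system with AmpLite Red added; fluorescence read at 525/598 nm after 20 min RT.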
* = called active by the depositor; ? = inconclusive; . = not tested or not shown; [ ] = remark or other dose. A selection: hits, their analogues and other compounds. The true share with any hit is near 8%. Unless noted, calls come from the whole dose curve; as a rule, active = well fitted curve in the direction sought with a large enough effect; inconclusive = small, poorly fitted or top-dose-only effect, or another doubt; inactive = no such curve, though single readings can be large; an effect the other way counts as inactive or inconclusive. % is set by controls: 0 for no effect and ±100 for the full control effect.

SMILES	VP16 counter	ELG1 DNA repair	RORg inh	TSHR antagonist	Coupling enz
O=C(COC(=O)CCCN=C1NS(=O)(=O)c2ccccc21)NNC(=O)c1ccccc1	.	24%	.	13	.
COc1ccc(NS(=O)(=O)c2ccc(-c3cnc(C4CC4)o3)cc2)cc1OC	7.1µM*	1.8µM*	?	-35	.
CC(C)c1ccc(NC(=S)NCc2ccc3c(c2)OCO3)cc1	?	4%	13µM*	-10	0
Cc1cc(C)c(NC(=O)CN(C)C(=O)CCC(=O)c2ccc(C)s2)c(C)c1	.	-2%	.	25	.
COc1ccc(O[C@H]2C=C[C@@H](c3ccccc3)O[C@H]2COC(=O)CC/C(C)=N\OC[C@@H](C)[C@H](OCc2ccccc2)C(C)C)cc1	-3%[10 µM]	.	16%[10 µM]	.	2
C/C(=N\Nc1cccc2cccnc12)c1ccccc1O	-11%	?	?	-20	-1
CCCN(CC1CC1)C(=S)NC(=O)C1CC1	13µM*	0%	4µM*	8	2
C=CCO/N=C(/C)c1c(O)c(CC)c(-c2ccccc2)n(-c2ccccc2)c1=O	-14%	-12%	34%	-23	-9
CC1Cc2ccccc2N1c1ncnc2nc[nH]c12 (stereo not given)	0%	-19%	26%	15	-3
CCN1c2ccccc2-c2nc3ccccc3n2C1c1cccs1 (stereo not given)	?	-19%	13µM*	-6	-5
COc1ccc(NC(=O)c2ccc(F)c(F)c2)c2ccccc12	-17%	1%	0%	-6	0
Cc1cc(C)n2nc(C(=O)OCC(=O)NCc3ccccc3)nc2n1	.	13%	.	-3	.
COC(=O)/C(=C\c1ccc2c(c1)c1ccccc1n2C)NC(=O)c1ccccc1	3%	21µM*	33%	10	1
CC(=O)Nc1ccc(Cc2nc3c([nH]2)c(=O)n(C)c(=O)n3C)cc1	-2%	6%	-8%	4	3
CCOC(=O)c1cnc2ccc(OCC)cc2c1NCCCN1CCOCC1	-2%	-25%	5%	6	0
CC1CN(C(=S)NC(=O)c2ccccc2)CC(C)O1 (stereo not given)	3.2µM*	0%	3.5µM*	2	.
COc1cccc(C2=Nn3c(nnc3-c3cc(OC)cc(OC)c3)SC2)c1	-7%	.	-8%	.	0
O=c1[nH]nnc2sc3c(c12)CCCC3	1%	13µM*	18%	0	7
CCCc1cc(C(=O)NNC(=S)Nc2cccc(C)c2)cs1	?	?	2.2µM*	-5	7
COc1ccc(C(=O)Oc2cc(C)c(CN3CCOCC3)cc2C)cc1OC	4%	0%	25%	-12	-1
Cc1ccc2nc(Nc3nc(=O)c4ccccc4n3C)nc(C)c2c1	1µM*	16%	0.79µM*	10	-3
COc1ccc(Br)cc1CN(C)C(C)C(=O)Nc1cc([N+](=O)[O-])ccc1OC (stereo not given)	-20%	?	21%	-12	-2
CCOC(=O)c1cnc(-n2nc(C)cc2C)nc1Nc1ccc(C)cc1	0.79µM*	?	0.56µM*	-4	-2
COc1ccc(C(=O)Nc2sc3c(c2C(N)=O)CCCC3)cc1OC	4%	.	0%	.	0
CCOc1ccccc1Nc1nc(N)nc(CSc2nccc(C)n2)n1	-4%	-14%	-3%	5	-2
SMILES	VP16 counter	ELG1 DNA repair	RORg inh	TSHR antagonist	Coupling enz
O=c1c(-c2cc(O)c(O)c(O)c2)coc2cc(O)c(O)c(O)c12	-12%	.	0%	.	-71*
Cc1cc(C(=O)Nc2cc(C(C)(C)C)on2)c(C)o1	2%	?	10µM*	-14	-4
NC(=O)c1sc2cc(C(F)(F)F)cnc2c1-c1cccs1	1%	-9%	20%	12	-6
CCCOc1ccc(-c2c(C(=O)N/N=C/c3ccc(C)o3)nnn2-c2nonc2N)cc1	5.6µM*	-5%	3.5µM*	-12	.
O=C(Nc1ccc(N2CCOCC2)c(Cl)c1)C1CCCCC1	0%	21µM*	1%	21	7
O=C(NCc1ccccc1)c1ccco1	-9%	1%	-2%	3	1
CC(=O)Nc1ccc(CC(=O)NCCC(c2ccccc2)c2ccccc2)cc1	3%	-8%	-6%	14	0
COc1ccccc1C1=NC(c2ccccc2)CN1c1ccccc1 (stereo not given)	2%	1%	-2%	8	-1
COCc1ccc(C(=O)Nc2ccccc2C(=O)NCc2cccnc2)cc1	8%	6%	-5%	-16	0
c1ccc2c(c1)SCc1c-2[nH]c2ccccc12	10µM*	.	4.5µM*	.	-9
COc1ccccc1C(CNc1nc(C(F)(F)F)nc2ccccc12)N(C)C (stereo not given)	-12%	4%	27%	0	1
COc1ccccc1NS(=O)(=O)c1ccc2oc(SC(C)C(=O)N3CCNC3=O)nc2c1 (stereo not given)	.	26µM*	.	-17	.
Cc1ccc(C)c(N(CC(=O)NC2CCCC2)C(=O)c2csnn2)c1	-14%	?	-3%	-18	10
CCCCOCC(O)CCc1n[nH]c(=S)n1-c1ccccc1 (stereo not given)	-6%	-17%	-45%	33	6
S=C(NCCC1=CCCCC1)Nc1ccc(Cl)cc1	?	?	3.5µM*	11	-1
COCCn1c(=S)[nH]c2sc3c(c2c1=O)CCCC3	2.2µM*	?	4µM*	41	-1
Cc1ccc(NC(=O)CSc2ncccn2)cc1S(=O)(=O)N1CCCCC1	.	-5%	.	-9	.
CN(C(=O)CSc1ncnc2sc(-c3ccccc3)cc12)C1CCS(=O)(=O)C1 (stereo not given)	?	?	11µM*	-13	0
CCOc1ccc(-c2ccc(/C=C3/C(=N)N4C(C)=CSC4=NC3=O)o2)c([N+](=O)[O-])c1	?	26µM*	-24%	-19	9
NC(=O)c1ccccc1N/C=C/C(=O)c1ccc(Cl)cc1Cl	4µM*	?	0.63µM*	-2	-1
O=C(Nc1ccc(N2CCCCC2)c(Cl)c1)c1ccc2c(c1)OCCO2	-26%	-27%	6%	-34	-12
CCOC(=O)c1cnc2c(OC)cccc2c1N1CCN(c2ccc(OC)cc2)CC1	2.2µM*	?	-5%	2	-10
COc1cc(/C=N/n2cc(-c3ccccc3)[nH]c2=S)cc(OC)c1O	-13%	-3%	?	-12	-3
COc1ccc(C(=O)Nc2nnc(-c3ccccc3)o2)cc1OC	1µM*	-29%	0.56µM*	-3	-1
O=C(NNc1c2ccccc2nc2ccccc12)c1cccc(O)c1	-27%	15µM*	-7%	-11	-1
Cc1ccc2cc(C(c3nnnn3CC3CCCO3)N3CCc4ccccc4C3)c(=O)[nH]c2c1 (stereo not given)	10%	4%	?	-6	-38*
CC(C)CC(OC(=O)c1ccc(Cl)nc1)C(=O)NC1CCCC1 (stereo not given)	-10%	-3%	-9%	-3	0
